# ChEMBL document CHEMBL1961873, “Compounds: GSK PKIS; Assays: Nanosyn kinase panel” (2012)
# Key:
# [1] = molecular target: Sphingosine kinase 1 (Homo sapiens) (UniProt Q9NYA1); settings: at 1 µM;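 further: mean SPHK1 inhibition value reported from the GSK PKIS kinase panel screen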
# [2] = molecular target: T1, Sphingosine kinase 2 (Homo sapiens) (UniProt Q9NRA0); settings: at 0.1 µM
# T1 sequence (whole entry): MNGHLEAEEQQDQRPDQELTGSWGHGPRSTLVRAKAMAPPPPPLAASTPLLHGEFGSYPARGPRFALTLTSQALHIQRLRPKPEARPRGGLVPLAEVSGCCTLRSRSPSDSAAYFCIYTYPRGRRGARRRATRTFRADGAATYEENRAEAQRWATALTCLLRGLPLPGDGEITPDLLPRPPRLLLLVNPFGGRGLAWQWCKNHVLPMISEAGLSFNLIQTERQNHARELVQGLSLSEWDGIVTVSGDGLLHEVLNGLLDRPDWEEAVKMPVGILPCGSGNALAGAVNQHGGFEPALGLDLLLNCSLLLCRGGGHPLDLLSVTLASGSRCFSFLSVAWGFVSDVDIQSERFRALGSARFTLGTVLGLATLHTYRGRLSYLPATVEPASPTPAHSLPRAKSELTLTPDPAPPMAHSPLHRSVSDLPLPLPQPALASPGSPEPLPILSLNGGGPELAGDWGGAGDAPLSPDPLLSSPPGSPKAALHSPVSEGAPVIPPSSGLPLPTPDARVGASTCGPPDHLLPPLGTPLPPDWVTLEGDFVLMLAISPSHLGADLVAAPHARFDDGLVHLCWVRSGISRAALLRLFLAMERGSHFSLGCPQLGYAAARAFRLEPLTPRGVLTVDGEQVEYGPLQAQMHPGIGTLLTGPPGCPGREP
# [3] = molecular target: T1, Sphingosine kinase 2 (Homo sapiens); settings: at 1 µM
# [4] = molecular target: Casein kinase II subunit alpha (Homo sapiens) (UniProt P68400); settings: at 0.1 µM
# [5] = molecular target: Casein kinase II subunit alpha (Homo sapiens) (UniProt P68400); settings: at 1 µM
# [6] = molecular target: T2, Inhibitor of nuclear factor kappa-B kinase subunit alpha (Homo sapiens) (UniProt O15111); settings: at 0.1 µM
# T2 sequence (whole entry): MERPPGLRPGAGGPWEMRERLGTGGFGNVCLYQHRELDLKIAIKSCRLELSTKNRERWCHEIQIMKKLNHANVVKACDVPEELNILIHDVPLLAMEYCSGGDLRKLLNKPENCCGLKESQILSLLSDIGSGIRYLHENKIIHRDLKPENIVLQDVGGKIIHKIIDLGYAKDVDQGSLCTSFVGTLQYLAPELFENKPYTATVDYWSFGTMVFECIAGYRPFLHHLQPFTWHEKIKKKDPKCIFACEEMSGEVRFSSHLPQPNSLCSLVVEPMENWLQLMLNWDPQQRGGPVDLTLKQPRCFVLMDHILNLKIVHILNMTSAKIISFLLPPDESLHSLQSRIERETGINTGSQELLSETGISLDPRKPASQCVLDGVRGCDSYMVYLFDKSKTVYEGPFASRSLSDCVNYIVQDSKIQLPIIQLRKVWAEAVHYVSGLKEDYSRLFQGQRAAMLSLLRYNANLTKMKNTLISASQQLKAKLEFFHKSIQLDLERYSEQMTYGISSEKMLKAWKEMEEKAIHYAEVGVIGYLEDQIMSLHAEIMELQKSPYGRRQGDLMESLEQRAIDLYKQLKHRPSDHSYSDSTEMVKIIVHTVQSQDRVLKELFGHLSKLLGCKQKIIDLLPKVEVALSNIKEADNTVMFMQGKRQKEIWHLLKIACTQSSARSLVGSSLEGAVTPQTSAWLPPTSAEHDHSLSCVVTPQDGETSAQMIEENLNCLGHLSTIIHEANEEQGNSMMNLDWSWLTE
# [7] = molecular target: T2, Inhibitor of nuclear factor kappa-B kinase subunit alpha (Homo sapiens); settings: at 1 µM
# [8] = molecular target: T3, Inhibitor of nuclear factor kappa-B kinase subunit beta (Homo sapiens) (UniProt O14920); settings: at 0.1 µM
# T3 sequence (whole entry): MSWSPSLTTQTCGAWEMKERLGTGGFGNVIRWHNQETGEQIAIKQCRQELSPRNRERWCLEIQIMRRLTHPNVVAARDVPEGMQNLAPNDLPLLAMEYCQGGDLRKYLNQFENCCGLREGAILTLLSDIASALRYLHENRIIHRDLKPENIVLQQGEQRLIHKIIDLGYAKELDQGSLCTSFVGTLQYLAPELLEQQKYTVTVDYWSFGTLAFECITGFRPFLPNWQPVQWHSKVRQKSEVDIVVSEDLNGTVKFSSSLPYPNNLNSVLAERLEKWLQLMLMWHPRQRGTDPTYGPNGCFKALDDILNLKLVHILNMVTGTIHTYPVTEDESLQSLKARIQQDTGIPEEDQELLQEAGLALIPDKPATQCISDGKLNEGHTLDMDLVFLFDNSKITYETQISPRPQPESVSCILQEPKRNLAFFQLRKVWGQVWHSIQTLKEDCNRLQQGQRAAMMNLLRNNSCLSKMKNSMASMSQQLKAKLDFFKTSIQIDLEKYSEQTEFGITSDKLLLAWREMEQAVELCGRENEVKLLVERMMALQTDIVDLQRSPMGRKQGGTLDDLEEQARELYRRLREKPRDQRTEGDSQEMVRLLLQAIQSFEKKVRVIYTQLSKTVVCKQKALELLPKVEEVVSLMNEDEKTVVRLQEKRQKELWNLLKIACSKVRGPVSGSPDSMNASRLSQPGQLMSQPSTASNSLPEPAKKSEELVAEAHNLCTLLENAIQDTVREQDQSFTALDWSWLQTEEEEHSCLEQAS
# [9] = molecular target: T3, Inhibitor of nuclear factor kappa-B kinase subunit beta (Homo sapiens); settings: at 1 µM
# [10] = molecular target: T4, Inhibitor of nuclear factor kappa-B kinase subunit epsilon (Homo sapiens) (UniProt Q14164); settings: at 0.1 µM
# T4 sequence (whole entry): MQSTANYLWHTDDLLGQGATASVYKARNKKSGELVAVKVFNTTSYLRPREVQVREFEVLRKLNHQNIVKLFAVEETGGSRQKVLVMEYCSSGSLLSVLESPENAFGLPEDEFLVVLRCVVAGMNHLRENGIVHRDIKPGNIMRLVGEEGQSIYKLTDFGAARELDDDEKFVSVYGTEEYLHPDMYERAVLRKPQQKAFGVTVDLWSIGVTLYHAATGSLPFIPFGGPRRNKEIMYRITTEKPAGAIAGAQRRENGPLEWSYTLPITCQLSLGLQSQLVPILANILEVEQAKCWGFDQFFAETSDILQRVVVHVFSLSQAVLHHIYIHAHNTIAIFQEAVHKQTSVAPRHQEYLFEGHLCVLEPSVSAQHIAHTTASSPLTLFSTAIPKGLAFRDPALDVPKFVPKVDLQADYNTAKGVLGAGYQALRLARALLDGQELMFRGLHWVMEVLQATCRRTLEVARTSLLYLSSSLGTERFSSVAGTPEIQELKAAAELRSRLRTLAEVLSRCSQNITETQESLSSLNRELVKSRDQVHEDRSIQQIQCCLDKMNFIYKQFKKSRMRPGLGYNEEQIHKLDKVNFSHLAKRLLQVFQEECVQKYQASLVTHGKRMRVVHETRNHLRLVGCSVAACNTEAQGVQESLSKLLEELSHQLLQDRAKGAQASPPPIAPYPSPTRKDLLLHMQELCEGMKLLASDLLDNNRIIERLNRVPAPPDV
# [11] = molecular target: T4, Inhibitor of nuclear factor kappa-B kinase subunit epsilon (Homo sapiens); settings: at 1 µM
# [12] = molecular target: T5, Serine/threonine-protein kinase Nek1 (Homo sapiens) (UniProt Q96PY6); settings: at 0.1 µM
# T5 sequence (whole entry): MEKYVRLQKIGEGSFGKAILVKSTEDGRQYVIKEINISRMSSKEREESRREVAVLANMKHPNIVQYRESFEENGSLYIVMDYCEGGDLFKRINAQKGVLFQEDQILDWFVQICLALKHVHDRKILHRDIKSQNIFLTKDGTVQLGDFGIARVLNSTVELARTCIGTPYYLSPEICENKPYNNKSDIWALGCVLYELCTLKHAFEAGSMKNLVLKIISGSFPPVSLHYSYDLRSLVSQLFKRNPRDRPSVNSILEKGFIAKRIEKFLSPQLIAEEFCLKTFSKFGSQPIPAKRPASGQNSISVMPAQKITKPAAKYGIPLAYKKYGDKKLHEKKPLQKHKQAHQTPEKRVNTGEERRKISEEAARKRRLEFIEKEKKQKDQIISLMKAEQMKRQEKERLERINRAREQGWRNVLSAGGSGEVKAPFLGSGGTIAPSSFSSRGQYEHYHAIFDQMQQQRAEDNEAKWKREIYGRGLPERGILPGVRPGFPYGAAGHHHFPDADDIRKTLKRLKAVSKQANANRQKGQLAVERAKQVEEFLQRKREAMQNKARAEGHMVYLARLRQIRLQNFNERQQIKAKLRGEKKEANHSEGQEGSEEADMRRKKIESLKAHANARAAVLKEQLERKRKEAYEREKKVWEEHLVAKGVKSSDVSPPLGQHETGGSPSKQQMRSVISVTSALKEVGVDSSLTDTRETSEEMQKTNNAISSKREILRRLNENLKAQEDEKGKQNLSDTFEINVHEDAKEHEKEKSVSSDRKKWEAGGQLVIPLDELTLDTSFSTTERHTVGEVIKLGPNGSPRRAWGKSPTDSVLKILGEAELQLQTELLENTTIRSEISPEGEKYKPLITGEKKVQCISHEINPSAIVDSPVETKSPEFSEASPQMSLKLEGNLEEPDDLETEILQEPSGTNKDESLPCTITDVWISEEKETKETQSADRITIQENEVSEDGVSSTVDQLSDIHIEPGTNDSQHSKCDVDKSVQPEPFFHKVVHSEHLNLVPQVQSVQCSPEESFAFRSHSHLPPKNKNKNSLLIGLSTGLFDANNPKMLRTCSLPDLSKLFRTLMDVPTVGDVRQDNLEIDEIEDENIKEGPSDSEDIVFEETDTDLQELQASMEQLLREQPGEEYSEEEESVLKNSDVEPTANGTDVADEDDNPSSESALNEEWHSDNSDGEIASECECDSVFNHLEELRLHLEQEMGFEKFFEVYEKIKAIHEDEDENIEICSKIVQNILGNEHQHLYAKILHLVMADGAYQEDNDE
# [13] = molecular target: T5, Serine/threonine-protein kinase Nek1 (Homo sapiens); settings: at 1 µM
# [14] = molecular target: T6, Serine/threonine-protein kinase Nek2 (Homo sapiens) (UniProt P51955); settings: at 0.1 µM
# T6 sequence (whole entry): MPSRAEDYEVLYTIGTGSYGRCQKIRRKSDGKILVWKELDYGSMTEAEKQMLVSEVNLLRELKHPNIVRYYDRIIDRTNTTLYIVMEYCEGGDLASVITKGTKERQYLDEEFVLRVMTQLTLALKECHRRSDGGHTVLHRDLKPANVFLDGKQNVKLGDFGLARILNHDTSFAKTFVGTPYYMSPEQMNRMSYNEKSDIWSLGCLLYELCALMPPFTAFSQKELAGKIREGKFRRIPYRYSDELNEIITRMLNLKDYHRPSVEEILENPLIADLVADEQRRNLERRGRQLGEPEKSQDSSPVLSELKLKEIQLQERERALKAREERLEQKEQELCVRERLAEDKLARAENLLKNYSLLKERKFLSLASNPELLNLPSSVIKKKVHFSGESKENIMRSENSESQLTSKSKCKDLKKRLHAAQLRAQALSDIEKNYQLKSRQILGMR
# [15] = molecular target: T6, Serine/threonine-protein kinase Nek2 (Homo sapiens); settings: at 1 µM
# [16] = molecular target: Serine/threonine-protein kinase Nek6 (Homo sapiens) (UniProt Q9HC98); settings: at 0.1 µM
# [17] = molecular target: Serine/threonine-protein kinase Nek6 (Homo sapiens) (UniProt Q9HC98); settings: at 1 µM
# [18] = molecular target: Serine/threonine-protein kinase Nek7 (Homo sapiens) (UniProt Q8TDX7); settings: at 0.1 µM
# [19] = molecular target: Serine/threonine-protein kinase Nek7 (Homo sapiens) (UniProt Q8TDX7); settings: at 1 µM
# [20] = molecular target: T7, Serine/threonine-protein kinase Nek9 (Homo sapiens) (UniProt Q8TD19); settings: at 0.1 µM;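 further: reported value is the mean percent inhibition of NEK9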
# T7 sequence (whole entry): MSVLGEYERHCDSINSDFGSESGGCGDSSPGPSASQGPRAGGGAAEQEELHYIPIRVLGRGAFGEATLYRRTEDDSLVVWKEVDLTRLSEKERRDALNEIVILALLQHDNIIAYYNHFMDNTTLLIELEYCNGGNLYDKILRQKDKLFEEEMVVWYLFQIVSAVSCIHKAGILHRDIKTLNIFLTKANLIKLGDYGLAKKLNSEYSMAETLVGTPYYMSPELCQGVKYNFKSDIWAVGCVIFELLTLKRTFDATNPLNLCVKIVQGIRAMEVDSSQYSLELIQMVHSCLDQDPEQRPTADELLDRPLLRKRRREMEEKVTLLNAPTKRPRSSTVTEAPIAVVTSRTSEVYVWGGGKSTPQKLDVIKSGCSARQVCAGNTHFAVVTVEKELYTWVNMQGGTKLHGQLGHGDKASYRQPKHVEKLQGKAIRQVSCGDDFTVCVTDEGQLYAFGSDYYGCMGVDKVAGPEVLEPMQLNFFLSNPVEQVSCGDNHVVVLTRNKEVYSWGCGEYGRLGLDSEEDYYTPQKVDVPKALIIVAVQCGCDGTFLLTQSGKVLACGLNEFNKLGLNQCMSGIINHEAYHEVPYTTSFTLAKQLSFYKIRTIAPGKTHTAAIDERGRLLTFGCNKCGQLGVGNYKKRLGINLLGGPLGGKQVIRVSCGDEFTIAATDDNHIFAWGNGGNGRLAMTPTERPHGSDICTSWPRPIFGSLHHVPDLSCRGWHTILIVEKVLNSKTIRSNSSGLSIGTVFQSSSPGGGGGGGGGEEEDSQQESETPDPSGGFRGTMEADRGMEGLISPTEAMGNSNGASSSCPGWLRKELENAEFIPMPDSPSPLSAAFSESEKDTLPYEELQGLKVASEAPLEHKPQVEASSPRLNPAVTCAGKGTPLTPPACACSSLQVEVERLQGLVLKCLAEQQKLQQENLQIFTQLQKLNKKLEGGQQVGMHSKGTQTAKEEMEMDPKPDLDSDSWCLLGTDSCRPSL
# Sequence of Serine/threonine-protein kinase Nek6 (Homo sapiens) (Q9HC98 whole entry): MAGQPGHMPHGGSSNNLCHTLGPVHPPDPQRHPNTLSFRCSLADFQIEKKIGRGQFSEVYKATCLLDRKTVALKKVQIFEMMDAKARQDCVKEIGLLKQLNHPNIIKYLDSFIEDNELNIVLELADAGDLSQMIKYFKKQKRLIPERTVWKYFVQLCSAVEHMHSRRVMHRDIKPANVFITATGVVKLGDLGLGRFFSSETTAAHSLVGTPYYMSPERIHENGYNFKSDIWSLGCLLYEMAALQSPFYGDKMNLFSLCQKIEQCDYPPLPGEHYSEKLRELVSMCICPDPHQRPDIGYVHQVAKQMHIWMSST
# Sequence of Casein kinase II subunit alpha (Homo sapiens) (P68400 whole entry, looked up): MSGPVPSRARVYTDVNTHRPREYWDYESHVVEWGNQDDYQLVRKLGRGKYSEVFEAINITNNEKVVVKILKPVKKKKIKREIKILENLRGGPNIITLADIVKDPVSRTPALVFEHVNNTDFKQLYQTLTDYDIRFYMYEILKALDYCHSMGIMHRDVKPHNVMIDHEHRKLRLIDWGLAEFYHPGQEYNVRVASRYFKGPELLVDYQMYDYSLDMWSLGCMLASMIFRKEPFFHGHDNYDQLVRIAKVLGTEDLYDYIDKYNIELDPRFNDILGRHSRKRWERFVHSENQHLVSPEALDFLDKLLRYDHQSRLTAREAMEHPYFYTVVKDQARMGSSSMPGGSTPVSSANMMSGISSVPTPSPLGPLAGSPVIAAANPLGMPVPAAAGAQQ
# Sequence of Serine/threonine-protein kinase Nek7 (Homo sapiens) (Q8TDX7 whole entry, looked up): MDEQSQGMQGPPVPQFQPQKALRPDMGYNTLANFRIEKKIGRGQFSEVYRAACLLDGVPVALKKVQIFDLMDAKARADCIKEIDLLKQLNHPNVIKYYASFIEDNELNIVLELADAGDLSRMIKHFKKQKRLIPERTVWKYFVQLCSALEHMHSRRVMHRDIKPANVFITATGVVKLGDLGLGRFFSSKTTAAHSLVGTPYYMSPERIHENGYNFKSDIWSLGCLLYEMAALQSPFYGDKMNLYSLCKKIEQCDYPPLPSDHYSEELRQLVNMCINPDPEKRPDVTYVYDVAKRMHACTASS
# Sequence of Sphingosine kinase 1 (Homo sapiens) (Q9NYA1 whole entry): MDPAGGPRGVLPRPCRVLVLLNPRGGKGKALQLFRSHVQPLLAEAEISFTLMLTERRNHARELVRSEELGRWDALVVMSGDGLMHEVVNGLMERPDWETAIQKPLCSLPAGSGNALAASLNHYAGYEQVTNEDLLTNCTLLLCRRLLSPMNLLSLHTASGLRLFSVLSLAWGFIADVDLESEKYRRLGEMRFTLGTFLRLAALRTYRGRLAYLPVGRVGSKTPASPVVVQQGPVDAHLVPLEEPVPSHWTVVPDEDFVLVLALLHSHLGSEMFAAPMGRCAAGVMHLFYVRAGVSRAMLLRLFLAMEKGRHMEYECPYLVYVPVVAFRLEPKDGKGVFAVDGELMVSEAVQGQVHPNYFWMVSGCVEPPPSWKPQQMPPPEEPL
compound,measurement,setting,value
O=C(Nc1n[nH]c2nnc(-c3cccnc3)cc12)C1CC1,inhibition,[1],-2.26%
same,inhibition,[2],-0.36%
same,inhibition,[3],-1.77%
same,inhibition,[4],3.14%
same,inhibition,[5],5.42%
same,inhibition,[6],0.84%
same,inhibition,[7],-0.73%
same,inhibition,[8],1.55%
same,inhibition,[9],1.04%
same,inhibition,[10],-2.46%
same,inhibition,[11],0.84%
same,inhibition,[12],0.17%
same,inhibition,[13],1.72%
same,inhibition,[14],0.71%
same,inhibition,[15],-2.27%
same,inhibition,[16],-0.09%
same,inhibition,[17],-0.1%
same,inhibition,[18],0.09%
same,inhibition,[19],1.6%
same,inhibition,[20],7.25%
